Some test systems named below: SR leukemia; RPMI-8226 leukemia; OVCAR-8 ovarian; OVCAR-5 ovarian; OVCAR-4 ovarian; SK-OV-3 ovarian; IGROV1 ovarian; OVCAR-3 ovarian; HS 578T breast; NCI/ADR-RES ovarian.
Test in all cases: NCI-60 one-dose screen, 48 h (100 = growth as untreated, 0 = no growth, -100 = all killed)
Holding throughout (details): 10 µM unless noted

The structures appear in SMILES notation. This is part of a sample that, as a whole, favours compounds with a hit. Of some 83,000 tested, about 20% had one in any assay.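 Results are percent growth after 48 hours of single-concentration exposure. 100 means growth as in untreated cells, lower positive values show inhibition; negative values down to -100 show cell death.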 Values without a mark were called inactive. Activity calls are given as the source filed them. How the source made its calls: active means growth percent below 10; inactive means the rest.

For the molecule `C#Cc1ccc(NC(=O)c2ccc(/C=C/C(=O)c3nccn3C)cc2)cc1`, the growth in the experiment on SR leukemia was -18.8% (active); in the experiment with RPMI-8226 leukemia, -25.9% (active); with OVCAR-8 ovarian it was 5.61% (active); in the experiment with OVCAR-5 ovarian it was -61.6% (active); in the experiment with OVCAR-4 ovarian, 9.83% (active); in the experiment on SK-OV-3 ovarian, 18.7%. Also, the growth in the experiment on IGROV1 ovarian was -37.3% (active); in the experiment on OVCAR-3 ovarian, -86% (active); in the experiment on HS 578T breast, 33.1%; in the experiment on NCI/ADR-RES ovarian, -7.85% (active).
With `Fc1ccc(-c2nn(-c3ccccc3)cc2-c2nc3ccccc3o2)cc1`, the growth in the experiment on SR leukemia is 43.6%; with RPMI-8226 leukemia, 48.2%; with OVCAR-8 ovarian, 58.8%; in the experiment on OVCAR-5 ovarian, 122%; with OVCAR-4 ovarian, 78.1%; in the experiment with SK-OV-3 ovarian, 120%. Further, the growth with IGROV1 ovarian is 82.1%; with OVCAR-3 ovarian, 45.1%; with HS 578T breast, 82%; in the experiment with NCI/ADR-RES ovarian it was 46.9%.
For `Cc1ccc(-c2csc(NC(=O)CN3CCN(c4cc5c(cc4F)c(=O)c(C(=O)O)cn5C4CC4)CC3)n2)cc1`, the growth in the experiment on SR leukemia is -0.152% (active); in the experiment with RPMI-8226 leukemia, 6.21% (active); in the experiment with OVCAR-8 ovarian, 10.6%; with OVCAR-5 ovarian, 21.1%; in the experiment with OVCAR-4 ovarian, 20.8%; in the experiment on SK-OV-3 ovarian, -7.14% (active). For the same molecule, the growth in the experiment with IGROV1 ovarian is 25.4%; with OVCAR-3 ovarian, 14.8%; with HS 578T breast, 47.8%; in the experiment with NCI/ADR-RES ovarian it was 4.91% (active).
In the case of `CNc1nc(S(=O)c2ccc(C#N)cc2)nc2ccccc12` (stereo not given), the growth with SR leukemia is 29.4%; in the experiment on RPMI-8226 leukemia, 61%; with OVCAR-8 ovarian, 87.8%; in the experiment on OVCAR-5 ovarian, 81.2%; in the experiment with OVCAR-4 ovarian it was 68.6%; in the experiment on SK-OV-3 ovarian it was 98.6%. In addition, the growth in the experiment with IGROV1 ovarian was 86.3%; in the experiment with OVCAR-3 ovarian, 53.4%; in the experiment with HS 578T breast, 79.9%; in the experiment on NCI/ADR-RES ovarian, 97.8%.
As to `COC(=O)c1ccc2c(c1)C(=O)c1c-2n(CCCN)c(=O)c2cc([N+](=O)[O-])ccc12`, the growth is -45.3% (active) in the experiment with SR leukemia; -40.4% (active) in the experiment with RPMI-8226 leukemia; -65.3% (active) in the experiment with OVCAR-8 ovarian; -74.2% (active) in the experiment on OVCAR-5 ovarian; -77.1% (active) in the experiment on OVCAR-4 ovarian; -81.8% (active) with SK-OV-3 ovarian. For the same molecule, the growth is -81.7% (active) with IGROV1 ovarian, -93.2% (active) in the experiment on OVCAR-3 ovarian, -71% (active) with HS 578T breast and -39.4% (active) in the experiment with NCI/ADR-RES ovarian.
With `CCOC(=O)c1c2c(n3ccc(C)cc13)C(=O)c1ccccc1C2=O`, the growth with SR leukemia is 84.8%; in the experiment on RPMI-8226 leukemia, 98%; in the experiment with OVCAR-8 ovarian, 86.1%; in the experiment with OVCAR-5 ovarian, 109%; with OVCAR-4 ovarian it was 101%; in the experiment on SK-OV-3 ovarian, 103%. The growth in the experiment with IGROV1 ovarian is 78%; in the experiment with OVCAR-3 ovarian, 88.2%; with HS 578T breast, 93.3%; in the experiment on NCI/ADR-RES ovarian it was 95%.
As for `C[C@]12C=CC(=O)C=C1CCC1C2[C@@H](O)C[C@@]2(C)C1CC[C@]2(O)C(=O)COC(=O)CCC(=O)O` (stereo not given in full), the growth is 98% in the experiment on SR leukemia; 64.3% in the experiment on RPMI-8226 leukemia; 91.3% with OVCAR-8 ovarian; 89.9% with OVCAR-5 ovarian; 98.4% in the experiment on OVCAR-4 ovarian; 80.2% in the experiment on SK-OV-3 ovarian. Also, the growth in the experiment on IGROV1 ovarian is 102%; in the experiment on OVCAR-3 ovarian it was 119%; with HS 578T breast, 119%; in the experiment on NCI/ADR-RES ovarian it was 92.1%.
In the case of `Clc1ccc(Sc2cnc(-c3ccccc3)o2)cc1`, the growth in the experiment on SR leukemia is 90%; with RPMI-8226 leukemia, 89.7%; with OVCAR-8 ovarian, 99.2%; in the experiment with OVCAR-5 ovarian it was 98.8%; in the experiment on OVCAR-4 ovarian, 95.8%; in the experiment with SK-OV-3 ovarian it was 101%. Besides, the growth with IGROV1 ovarian is 97%; in the experiment on OVCAR-3 ovarian it was 97.5%; in the experiment on HS 578T breast, 99.1%; in the experiment with NCI/ADR-RES ovarian, 108%.
For the molecule `COc1cccc(NC(=O)Cn2cc(CN3CCN(c4ccnc5cc(Cl)ccc45)CC3)nn2)c1`, the growth is 97.2% with SR leukemia; 48% with RPMI-8226 leukemia; 83.2% with OVCAR-8 ovarian; 93.5% in the experiment on OVCAR-5 ovarian; 85.9% with OVCAR-4 ovarian; 74% in the experiment on SK-OV-3 ovarian. The growth was 84.9% with IGROV1 ovarian, 101% in the experiment on OVCAR-3 ovarian, 80.8% in the experiment with HS 578T breast and 94.7% in the experiment on NCI/ADR-RES ovarian.
For the molecule `C#CCOc1ccc2ncnc(Nc3ccc(NC(=O)CCl)cc3)c2c1`, the growth was -7.69% (active) with SR leukemia; -16.7% (active) in the experiment with RPMI-8226 leukemia; 2.5% (active) in the experiment with OVCAR-8 ovarian; 30.5% in the experiment on OVCAR-5 ovarian; -17.5% (active) with OVCAR-4 ovarian; 22.4% in the experiment on SK-OV-3 ovarian. Besides, the growth was -55.3% (active) in the experiment on IGROV1 ovarian, -38.6% (active) in the experiment on OVCAR-3 ovarian, 27.6% with HS 578T breast and 7.93% (active) in the experiment with NCI/ADR-RES ovarian.
In the case of `C=CCn1c(SCC(=O)Nc2ccc(C(=O)/C=C/c3cc4cc(OC)ccc4nc3Cl)cc2)nnc1-c1ccc(Br)cc1`, the growth in the experiment with SR leukemia is 58.4%; with RPMI-8226 leukemia, -19.8% (active); in the experiment on OVCAR-8 ovarian, 79.8%; with OVCAR-5 ovarian, 99.2%; with OVCAR-4 ovarian, 84.8%; in the experiment with SK-OV-3 ovarian it was 95.7%. Moreover, the growth is 78.4% with IGROV1 ovarian, 97.4% in the experiment with OVCAR-3 ovarian, 89.2% with HS 578T breast and 92.3% in the experiment on NCI/ADR-RES ovarian.
As to `Fc1cc(F)cc(C(c2c[nH]c3ccccc23)c2c[nH]c3ccccc23)c1`, the growth with SR leukemia is 106%; in the experiment on RPMI-8226 leukemia it was 95.2%; in the experiment with OVCAR-8 ovarian it was 102%; with OVCAR-5 ovarian, 88.8%; with OVCAR-4 ovarian, 116%; with SK-OV-3 ovarian, 117%. In addition, the growth in the experiment on IGROV1 ovarian was -6.52% (active); with OVCAR-3 ovarian it was 112%; in the experiment with HS 578T breast, 82%; in the experiment with NCI/ADR-RES ovarian, 92.2%.
As to `O=S(=O)(NCCNc1cc(-c2c(-c3cccc(O)c3)nc3sccn23)ccn1)c1ccc(C(F)(F)F)cc1`, the growth is 19.6% in the experiment with SR leukemia; 30.3% with RPMI-8226 leukemia; 28.4% with OVCAR-8 ovarian; 93.5% in the experiment with OVCAR-5 ovarian; 22.1% in the experiment with OVCAR-4 ovarian; 45.4% with SK-OV-3 ovarian. Further, the growth with IGROV1 ovarian was 36.4%; with OVCAR-3 ovarian, 37.1%; with HS 578T breast it was 42.8%; in the experiment on NCI/ADR-RES ovarian it was 58%.
